From PubChem BioAssay (EPA / NIEHS)
Several values for one entry are separate records, joined by “and”; a condition that tells them apart may be missing. Identical values can stand only once. Records with an inconclusive call do not appear. Some structures have more than one record in an assay (separate samples or runs), and their calls can disagree. Activity calls are given as the source filed them. Rule for the calls, unless noted: active = hit-call score of the fitted dose curve at least 0.9, where 1 is the maximum; inactive = score below 0.9.

Assays:
[1] = BSK_BT_Bcell_Proliferation: Viability Assessment in the BioMAP Diversity Plus: BT Assay for B cell Proliferation (AID 2284227); conditions: primary human B cells with PBMC
Method in brief: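 Human B cells co-cultured with PBMC were dosed with test chemicals and relative cell number was quantified by SRB staining at 72 h. Cells were fixed in 10% TCA, stained with 0.1% SRB and read at 560 nm. Activity was fitted in the positive direction against DMSO.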

[2] = read-out: Interleukin 6 (IL6), IL6 (gene 3569); experiment: BSK_BT_xIL6: BioMAP Diversity Plus: BT Assay for Interleukin 6 (IL6) Biomarker Activity (AID 2284228); conditions: primary human B cells with PBMC
Method in brief: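 Human B cell plus PBMC co-culture exposed to test chemical for 24 h; secreted IL-6 quantified by Luminex xMAP bead assay. Activity fitted in the positive direction against DMSO as negative control and baseline.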

[3] = read-out: Interleukin 17A (IL17A), IL17A (gene 3605); experiment: BSK_BT_xIL17A: BioMAP Diversity Plus: BT Assay for Interleukin 17A (IL17A) Biomarker Activity (AID 2284229); conditions: primary human B cells with PBMC
Method in brief: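 B cells co-cultured with PBMC were exposed to test chemicals, and secreted IL-17A was quantified 24 h after dosing by Luminex xMAP bead immunoassay. Activity was fitted in the gain direction against DMSO as baseline.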

[4] = read-out: Tumor necrosis factor (Homo sapiens) (UniProt P01375); experiment: BSK_BT_xTNFa: BioMAP Diversity Plus: BT Assay for Tumor necrosis factor alpha (TNF-alpha) Biomarker Activity (AID 2284230); conditions: primary human B cells with PBMC
Method in brief: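 B cells with PBMC in co-culture, dosed and sampled at 24 h; secreted TNF-alpha measured by Luminex xMAP bead assay. Activity fitted in the gain direction against DMSO as negative control and baseline.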

[5] = read-out: Vascular cell adhesion molecule 1 (VCAM1), VCAM1 (gene 7412); experiment: BSK_MyoF_VCAM1: BioMAP Diversity Plus: MyoF Assay for Vascular cell adhesion molecule 1 (VCAM1) Biomarker Activity (AID 2284231); conditions: primary human lung fibroblasts
Method in brief: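 Primary human lung fibroblasts were dosed with test chemical for 24 h, then cell-surface VCAM-1 was measured by ELISA. Activity was fitted in the positive direction against DMSO as negative control and baseline.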

[6] = read-out: Collagen I, COL1A1 (gene 1277); experiment: BSK_MyoF_CollagenI: BioMAP Diversity Plus: MyoF Assay for Collagen I Biomarker Activity (AID 2284238); conditions: primary human lung fibroblasts
Method in brief: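 Human lung fibroblasts were exposed to test chemical for 24 h, then Collagen I was quantified by ELISA. Activity was fitted in the increasing direction against DMSO as the negative control and baseline.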

[7] = read-out: Collagen III, COL3A1 (gene 1281); experiment: BSK_MyoF_CollagenIII: BioMAP Diversity Plus: MyoF Assay for Collagen III Biomarker Activity (AID 2284239); conditions: primary human lung fibroblasts
Method in brief: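 Human lung fibroblasts were dosed with chemicals and, 24 hours later, collagen III was measured by ELISA. Activity was fitted in the positive direction against the DMSO negative-control baseline.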

[8] = CCTE_Mundy_HCI_hNP1_Casp3_7: CCTE's Caspase-Glo 3/7 Assay in human neuroprogenitor cells for Apoptosis, Mundy Lab (AID 2284240)
Method in brief: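 Apoptosis is scored by activated caspase-3/7 luminescence in WA09-derived neural progenitor cells, measured 26.5 h after chemical dosing. Values represent gain of signal relative to DMSO vehicle.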

[9] = read-out: Interleukin 17F (IL17F), IL17F (gene 112744); experiment: BSK_BT_xIL17F: BioMAP Diversity Plus: BT Assay for Interleukin 17F (IL17F) Biomarker Activity (AID 2284243); conditions: primary human B cells with PBMC
Method in brief: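 B cell/PBMC co-culture (human primary), 24 h compound exposure; sIL-17F by Luminex xMAP; gain-of-signal fit vs DMSO baseline.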

[10] = read-out: Actin alpha 1 (ACTA1), ACTA1 (gene 58); experiment: BSK_MyoF_ACTA1: BioMAP Diversity Plus: MyoF Assay for Actin alpha 1 (ACTA1) Biomarker Activity (AID 2284244); conditions: primary human lung fibroblasts
Method in brief: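 Human lung fibroblasts (MyoF system) dosed with test chemical for 24 h; α-SMA measured by ELISA. Gain of signal fitted relative to DMSO negative control as baseline.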

[11] = read-out: Interleukin 2 (IL2), IL2 (gene 3558); experiment: BSK_BT_xIL2: BioMAP Diversity Plus: BT Assay for Interleukin 2 (IL2) Biomarker Activity (AID 2284245); conditions: primary human B cells with PBMC
Method in brief: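 Human B cells co-cultured with PBMC, exposed to test chemical for 24 h. Secreted IL-2 quantified by Luminex xMAP bead immunoassay; activity fitted in the positive direction relative to DMSO vehicle baseline.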

[12] = read-out: Basic fibroblast growth factor (bFGF), FGF2 (gene 2247); experiment: BSK_MyoF_bFGF: BioMAP Diversity Plus: MyoF Assay for Basic fibroblast growth factor (bFGF) Biomarker Activity (AID 2284246); conditions: primary human lung fibroblasts
Method in brief: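 Human lung fibroblasts were dosed with chemicals and bFGF was quantified by ELISA 24 h later. Activity was fitted in the gain-of-signal direction relative to DMSO as negative control and baseline. Parallel SRB total-protein staining tracked overt cytotoxicity.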

[13] = UKN4_HCS_LUHMES_cell_viability: Viability Assessment in the University of Konstanz (UKN) Leist Lab Neurite Outgrowth Assay in human LUHMES cells (UKN4) (AID 2284232)
Method in brief: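 LUHMES cells differentiated 2 days, replated without cAMP/GDNF, then exposed to compounds for 24 h from attachment. Viability read by high-content fluorescence imaging after 30 min live-staining with H-33342 and calcein-AM; bidirectional fit relative to DMSO baseline.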

[14] = UKN2_HCS_IMR90_cell_viability: Viability Assessment in the University of Konstanz (UKN) Leist Lab Neural Crest Cell Migration Assay in human induced IMR90 Pluripotent Stem Cells (UKN2) (AID 2284233);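 note: viability of neural crest cells differentiated from IMR90 iPSC measured by calcein-AM fluorescence imaging; cells exposed to compound for 24 h after a 24 h migration phase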
Method in brief: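 Human IMR90-derived neural crest cells were allowed to migrate for 24 h into a cell-free zone, then exposed to test chemicals for 24 h. Calcein-AM and Hoechst staining with high-content imaging gave viability, analysed against DMSO baseline.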

[15] = TAMU_HCS_1.5hr_SingleDonor1434_Cytotoxicity: Cytotoxicity Assessment using High-content Screening (HCS) Fluorescent Imaging for the Texas A&M University (TAMU) 1.5-hr Human Induced Pluripotent Stem Cell (iPSC)-derived Cardiotoxicity Assay (AID 2284234; active = hit-call score of the fitted dose curve at least 0.9, where 1 is the maximum)
Method in brief: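 Human iPSC-derived cardiomyocytes dosed at 0.2, 1, 10, 100 uM final (0.5% DMSO) for 90 min at 37 C. Hoechst 33342-stained nuclei counted by 10x high-content imaging; POD is EC10, a 10% drop in total cell count versus DMSO.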

[16] = CCTE_Mundy_HCI_Cortical_NOG_NeuronCount: CCTE's Neurite Outgrowth Assay in rat cortical cells for Neuron Count, Mundy Lab (AID 2284236; active = hit-call score of the fitted dose curve at least 0.9, where 1 is the maximum;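 note: neurons counted by imaging betaIII-tubulin and Hoechst stained cortical cells; cells exposed to compound for about 48 hours before fixation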)
Method in brief: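 Read-out: neuron number by high-content imaging of betaIII-tubulin (Alexa Fluor-488) and Hoechst-labelled rat primary cortical cells.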

[17] = CCTE_Mundy_HCI_Cortical_NOG_BPCount: CCTE's Neurite Outgrowth Assay in rat cortical cells for Branch Point Count, Mundy Lab (AID 2284237);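 note: branch points counted about two days after chemical exposure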
Method in brief: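 Measured 50.33 h after dosing, this morphology endpoint uses rat primary cortical cultures labelled for betaIII-tubulin. Branch points are quantified by high-content imaging, with DMSO as negative control and baseline.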

[18] = CCTE_Mundy_HCI_hNP1_CellTiter: CCTE's Cell Titer-Glo 2 Assay in human neuroprogenitor cells for Viability, Mundy Lab (AID 2284241; active = hit-call score of the fitted dose curve at least 0.9, where 1 is the maximum;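 for AC50: a hit is a drop in ATP luminescence versus DMSO meaning reduced viability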)
Method in brief: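 Human neural progenitor cells (hNP1, WA09-derived) were plated on poly-L-ornithine/laminin and grown 40 to 44 hours at 37 °C, 5% CO2 before chemical addition. Twenty-four hours later, ATP was measured by CellTiter-Glo luminescence; loss of signal versus DMSO indicates reduced viability.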

[19] = CCTE_Mundy_HCI_Cortical_Synap_Neur_Matur_NeuronCount: CCTE's Synaptogenesis and Neurite Maturation Assay in rat cortical cells for Neuron Count, Mundy Lab (AID 2284242; active = hit-call score of the fitted dose curve at least 0.9, where 1 is the maximum;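 for AC50: neuron number from Hoechst nuclei and MAP2 staining by high-content imaging; hits reduce neuron count versus DMSO baseline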)
Method in brief: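 Rat primary cortical cells received AraC at DIV 5 to arrest glia, then were dosed with chemicals at DIV 7 through DIV 12. Fixed cells were stained for nuclei, MAP2 and synaptophysin, and neurons were counted by high-content imaging relative to DMSO.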

[20] = TAMU_PeakParms_SingleDonor1434_QT: Texas A&M University (TAMU) 1.5-hr Human Induced Pluripotent Stem Cell (iPSC)-derived Cardiomyocytes Calcium (Ca+2) Flux Assay for Cardiotoxicity: QT (decay-rise ratio) (AID 2284235; active = hit-call score of the fitted dose curve at least 0.9, where 1 is the maximum)
Method in brief: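 iPSC-derived cardiomyocytes (single donor 1434) dosed at 0.2, 1, 10, 100 uM final in 0.5% DMSO, 90 min at 37C. Ca2+ flux fluorescence decay/rise ratio; EC05 (5% increase versus DMSO) as POD, excluding beat-arrest and severe-notch data.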

Sequence of Tumor necrosis factor (Homo sapiens) (P01375 whole entry, looked up): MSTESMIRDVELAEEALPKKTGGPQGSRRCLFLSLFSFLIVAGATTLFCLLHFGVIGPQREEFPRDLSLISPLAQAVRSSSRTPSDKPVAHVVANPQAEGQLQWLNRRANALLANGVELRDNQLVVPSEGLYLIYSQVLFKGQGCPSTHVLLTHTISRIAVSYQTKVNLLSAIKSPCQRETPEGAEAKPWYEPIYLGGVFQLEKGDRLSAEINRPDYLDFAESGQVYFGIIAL

Question: For `OCCC(F)(F)C(F)(F)C(F)(F)C(F)(F)C(F)(F)C(F)(F)F`, which outcome [1] is on record?
Answer: inactive

Question: And the AC50 [2]?
Answer: 49.1 µM (active)

Question: What about the outcome [2] of the same compound?
Answer: inactive

Question: What about the AC50 [3] of the same compound?
Answer: 43.1 µM (active)

Question: What about the outcome [3] of the same compound?
Answer: inactive

Question: What about the AC50 [4] of the same compound?
Answer: 41.4 µM (active)

Question: And the outcome [4]?
Answer: inactive

Question: And the outcome [5]?
Answer: inactive

Question: What about the AC50 [6] of the same compound?
Answer: 54.6 µM (active)

Question: And the outcome [6]?
Answer: inactive

Question: What about the outcome [7] of the same compound?
Answer: inactive

Question: And the outcome [8]?
Answer: inactive

Question: What about the AC50 [9] of the same compound?
Answer: 5.95 µM (active)

Question: And the outcome [9]?
Answer: inactive

Question: What about the outcome [10] of the same compound?
Answer: inactive

Question: And the outcome [11]?
Answer: inactive

Question: And the outcome [12]?
Answer: inactive

Question: With `CC#C[C@]1(O)CC[C@H]2[C@@H]3CCC4=CC(=O)CCC4=C3[C@@H](c3ccc(N(C)C)cc3)C[C@@]21C` as the compound, how does the outcome [13] read?
Answer: inactive

Question: And the AC50 [14]?
Answer: 16.5 µM (active) and 8.62 µM (active)

Question: And the outcome [15]?
Answer: inactive

Question: What about the AC50 [16] of the same compound?
Answer: 69.2 µM (active) and 15 µM (active)

Question: What about the AC50 [17] of the same compound?
Answer: 26.2 µM (active) and 24.2 µM (active)

Question: And the AC50 [8]?
Answer: 13.5 µM (active) and 18.4 µM (active)

Question: What about the AC50 [18] of the same compound?
Answer: 27.4 µM (active) and 21.6 µM (active)

Question: And the AC50 [19]?
Answer: 22.9 µM (active) and 25.2 µM (active)

Question: Which results are given for `OCCC(F)(F)C(F)(F)C(F)(F)C(F)(F)C(F)(F)C(F)(F)C(F)(F)C(F)(F)F`?
Answer: AC50 [1]: 45.1 µM (active) and 45.8 µM (active); AC50 [2]: 53.1 µM (active) and 52.6 µM (active); AC50 [3]: 44.1 µM (active) and 43.9 µM (active); AC50 [4]: 45.5 µM (active) and 41.3 µM (active); AC50 [5]: 13.4 µM (active) and 9.75 µM (active); AC50 [6]: 19.8 µM (active) and 17.2 µM (active); AC50 [7]: 14.5 µM (active) and 10 µM (active); outcome [8]: inactive; outcome [18]: inactive; AC50 [9]: 22.9 µM (active) and 36.3 µM (active); AC50 [10]: 14.6 µM (active) and 15.1 µM (active); AC50 [11]: 23.6 µM (active) and 28.4 µM (active); AC50 [12]: 17.4 µM (active) and 10.7 µM (active)

Question: What does the source list for `CC1=C(/C=C/C(C)=C/C=C/C(C)=C/C(=O)O)C(C)(C)CCC1`?
Answer: AC50 [13]: 48 µM (active); outcome [14]: inactive; outcome [16]: inactive; outcome [8]: inactive; outcome [19]: inactive

Question: Which outcome [13] does the source give for `CN1CCC[C@H]1c1cccnc1` here?
Answer: inactive

Question: And the outcome [14]?
Answer: inactive

Question: And the outcome [16]?
Answer: inactive

Question: And the outcome [8]?
Answer: inactive

Question: With `c1ccc2c(c1)ccc1ccccc12` as the compound, how does the outcome [20] read?
Answer: inactive

Question: Which results are given for `FC(F)(I)C(F)(F)C(F)(F)C(F)(F)C(F)(F)C(F)(F)I`?
Answer: AC50 [1]: 20.6 µM (active) [middle of 5 runs]; AC50 [4]: 21.2 µM (active) [middle of 5 runs]; AC50 [5]: 5.28 µM (active) [middle of 5 runs]; AC50 [6]: 4.42 µM (active) [middle of 5 runs]; AC50 [7]: 4.38 µM (active) [middle of 5 runs]; AC50 [12]: 8.27 µM (active) [middle of 5 runs]
